In PubChem BioAssay AID2108 (National Center for Advancing Translational Sciences (NCATS), 2009):
Results filed as inconclusive are left out. Active and inactive are the calls of the source. Calls come from the whole dose curve; as a rule, active = well fitted curve in the direction sought with a large enough effect; inconclusive = small, poorly fitted or top-dose-only effect, or effect the other way, or another doubt; inactive = no such curve, though single readings can be large or run the other way.

molecular target: Alpha-galactosidase A (Homo sapiens) (UniProt P06280); experiment: Confirmation of Inhibitors of Human alpha-Galactosidase Using Spleen Homogenate; conditions: alpha-galactosidase enzyme activity; series mostly up to 56.2 µM; activity change: at the top concentration; note: 0% is about no effect
How it was run: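 AC50 values come from Hill-equation fits of normalised 4-methylumbelliferone fluorescence (365/440 nm, read after NaOH/glycine stop). Enzyme source: spleen homogenate; substrate 1 mM final; pH 5.0 citrate buffer; 40 min at 37C; compound titration 0.5 nM–58 uM.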

Sequence of Alpha-galactosidase A (Homo sapiens) (P06280 32-429 limits assumed): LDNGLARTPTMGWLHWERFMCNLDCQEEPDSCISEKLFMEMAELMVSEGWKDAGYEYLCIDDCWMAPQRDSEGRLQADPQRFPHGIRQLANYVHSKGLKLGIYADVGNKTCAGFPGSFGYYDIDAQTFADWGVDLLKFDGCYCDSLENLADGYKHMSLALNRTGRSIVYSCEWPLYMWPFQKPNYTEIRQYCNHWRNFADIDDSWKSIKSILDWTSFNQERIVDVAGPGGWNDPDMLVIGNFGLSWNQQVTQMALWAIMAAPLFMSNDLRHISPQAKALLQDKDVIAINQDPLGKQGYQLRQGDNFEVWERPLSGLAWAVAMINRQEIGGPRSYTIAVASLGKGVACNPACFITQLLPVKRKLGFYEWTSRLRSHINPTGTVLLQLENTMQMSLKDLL

Activity change, inactive:
CC1=CC(=C2C=CC(=O)C=C2)C=C(C)N1C -1.91% [at 23.6 µM]
CCNc1ccc(C2(O)C(=O)c3ccccc3C2=O)cc1 -1.5%
CCc1sc(-c2cc3cccc(OC)c3oc2=O)nc1-c1ccccc1 7.38%
C/C=C1\COC(C(=O)NCCN2CCOCC2)(C(F)(F)F)C=C1C=C1CCCCC1 (centres undefined) -3.09%
O=c1cc(-c2ccccc2)[nH]c2[nH]n(-c3ccccc3)c(=O)c12 0.265%
COc1ccccc1N1CCN(C(c2cccs2)C(C)NC(=O)c2cccs2)CC1 (centres undefined) 0.409% [at 23.6 µM]
CC(=O)N1CCN(c2ccc(NCc3ccc4c(c3)OCO4)cc2)CC1 -12.3%
Cn1c(=O)c2sccc2n2c(CCCC(=O)Nc3ccc(F)c(F)c3)nnc12 -2.29%
CN(C)N=C1c2cc(S(=O)(=O)N3CCOCC3)ccc2-c2ccc(S(=O)(=O)N3CCOCC3)cc21 9.04%
O=C1c2cc(O)c(O)cc2S(=O)(=O)C1c1ccccc1 (centres undefined) 0.148%
CCOc1c(Br)cc(CNc2ccc(N3CCOCC3)cc2)cc1OC -4.15%
O=c1oc2ccccc2cc1-c1nc2c(s1)CCc1ccccc1-2 3.53%
Cc1ccc(-c2nc(-c3cc4cc(Cl)ccc4oc3=O)sc2C)cc1 9.45%
COC(=O)c1ccc(C(=O)OC)c(NC(=S)N2CCOCC2)c1 3.82% [at 23.6 µM]
CCS(=O)(=O)N1Cc2ccccc2CC1C(=O)Nc1ccc(NC(C)=O)cc1 (centres undefined) -1.12% [at 23.6 µM]
CCOc1cc(/C=C2\SC(N)=NC2=O)ccc1O -4.17%
O=C1NC[C@@H](Cc2cccc3ccccc23)N(CCc2cc(C(F)(F)F)cc(C(F)(F)F)c2)C1=O -5.01%
CCOC(=O)C(CC)(CCC(=O)O)c1csc(Nc2ccc(C)cc2)n1 (centres undefined) 9.44% [at 23.6 µM]

outcome, inactive:
Oc1ccc(NCc2ccccc2OCc2ccccc2)cc1
